HttQ103 aggreg – inhibitors of mutant huntingtin aggregate formation in PC12 cells. PC12 HttQ103-GFP aggregates, Acumen cytometry, 40 h. Potency, µM (top dose mostly 46.1 µM), usual class: inhibitors. 1.1% of 220,000 active. AID 1688; note: nearly all actives have a fitted effect of over 60% in size
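Huntingtin Q103 exon 1–GFP aggregates in induced PC12 cells (100 nM tebufenozide) were quantified by cytometry from lysates, with compounds dosed in titration.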
IDH1 R132H inh – blocks human mutant IDH1 R132H enzyme; O75874; 0.093% of 390,000 active; IDH1-R132H enzyme, NADPH consumption, diaphorase/resazurin fluorescence; AID 602179; Potency, µM (top dose mostly 76.6 µM), hits mostly inhibitors; note: nearly all actives have a fitted effect of over 65% in size
Target sequence (O75874 whole entry R132H, stated change not applied): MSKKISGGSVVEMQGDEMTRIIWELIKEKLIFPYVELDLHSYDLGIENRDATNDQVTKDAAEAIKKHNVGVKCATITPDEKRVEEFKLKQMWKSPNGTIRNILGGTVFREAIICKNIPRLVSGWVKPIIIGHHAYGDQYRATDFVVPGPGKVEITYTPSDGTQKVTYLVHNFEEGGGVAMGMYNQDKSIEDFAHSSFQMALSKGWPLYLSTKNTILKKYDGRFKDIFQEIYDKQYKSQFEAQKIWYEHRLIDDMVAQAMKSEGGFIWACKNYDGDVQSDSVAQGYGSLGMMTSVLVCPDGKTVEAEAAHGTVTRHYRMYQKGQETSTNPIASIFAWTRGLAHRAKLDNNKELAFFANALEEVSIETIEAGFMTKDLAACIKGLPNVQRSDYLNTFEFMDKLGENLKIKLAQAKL
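IDH1-R132H (0.5 ug/mL dispensed) in pH 7.5 Tris buffer was preincubated 30 min with compound, then given a substrate mix of 0.016 mM NADPH and 2 mM alpha-KG for 80 min at room temperature; remaining NADPH was read by diaphorase/resazurin fluorescence.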
NPSR antag – blocks cAMP signaling of the human neuropeptide S receptor. Q6W5P4. CHO-NPSR cells, cAMP TR-FRET, antagonist mode. Potency, µM (titrated, usually from 38.3 µM), usual class: inhibitors. 1% of 220,000 active. AID 1461; note: nearly all actives have a fitted effect of over 50% in size
AT treatment – candidate therapy for ataxia-telangiectasia; 0.19% of 320,000 active; F2112 A-T fibroblasts, KAP-1 phosphorylation AlphaLISA; neocarzinostatin DNA damage 30 min before lysis; AID 485349; Potency, µM (top dose mostly 57.5 µM), hits mostly activators; note: nearly all actives have a fitted effect of over 45% in size
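ATM-like activity read as KAP-1 phosphorylation via AlphaLISA donor/acceptor antibody pairs after lysis and 6 hr at 25C. Cells were ATM-null patient fibroblasts (F2112, hTERT), dosed 60 min, then exposed to the DSB inducer NCS for 30 min.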
HTT ATP protect – protects HTT-Q103 PC12 cells, measured by ATP | 0.14% of 230,000 active | Potency, µM (top dose mostly 56.4 µM), hits mostly activators | PC12 HTT-Q103 induced, cytoprotection, ATP luminescence, 40 h | AID 1471; note: nearly all actives have a fitted effect of over 45% in size
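Compounds were screened for protection of PC12 cells against cell death after tebufenozide induction (100 nM final) of mutant Huntingtin exon 1 (Q103) fused to GFP.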
Of the large screens only hits and unclear results are named; the others gave an inactive call; ! = a repeat was not active. An excerpt weighted towards active compounds, which were near 1.1% of everything screened. Calls come from the whole dose curve; as a rule, active = well fitted curve in the direction sought with a large enough effect; inconclusive = small, poorly fitted or top-dose-only effect, or another doubt; inactive = no such curve, though single readings can be large; an effect the other way counts as inactive or inconclusive.

CCc1ccc2nc(N3C(=O)C(O)=C(C(=O)c4ccco4)C3c3cccs3)sc2c1 (configuration not stated)	NPSR antag 10µM
CCOC(=O)c1cc([N+](=O)[O-])c([N+](=O)[O-])cc1NC(C)=O	NPSR antag 10µM (no result: HTT ATP protect)
Cc1cccc(NC(=O)/C(C#N)=C/c2ccc(F)cc2)n1	AT treatment 0.708µM (no result: HttQ103 aggreg, NPSR antag, HTT ATP protect)
CCCn1c(NC(=O)c2cccc(S(=O)(=O)N3CCCC3)c2)nc2ccccc21	HttQ103 aggreg 11.2µM, NPSR antag inconclusive
CC(Oc1ccc(Br)cc1)c1nc2c3ccccc3nc(=S)n2[nH]1 (configuration not stated)	HttQ103 aggreg 8.91µM
CCCC(=O)N1c2nc(-c3ccco3)nn2C2(CCCCC2)[C@@H]2CCCC[C@@H]21	none (no result: HttQ103 aggreg, NPSR antag, AT treatment, HTT ATP protect)
CCCCCCCCCCCCCCNCCO	none (no result: IDH1 R132H inh, NPSR antag, AT treatment)
O=C(Nc1cccc(O)c1)c1cccc(S(=O)(=O)N2CCCC2)c1	HTT ATP protect 2.82µM
O=C(NC1CCCCC1)C(c1ccncc1)N(C(=O)Cc1cccs1)c1ccccc1 (configuration not stated)	none
Cc1nn(-c2ccccc2)c(Cl)c1/C=N/NC(=O)CCNc1n[nH]c(=O)[nH]c1=O	AT treatment 20µM
Cc1nn(-c2ccccc2)c(N2CCCC2)c1/C=N/NC(=O)c1ccccc1O	HttQ103 aggreg inconclusive
COc1ccc(NC(=O)Cn2c(SCc3cccc(Cl)c3)nc3ccncc32)c(OC)c1OC	none (no result: HttQ103 aggreg, NPSR antag, AT treatment, HTT ATP protect)
Cc1c(Cl)cccc1NS(=O)(=O)c1ccc(-c2cnc(C3CC3)o2)cc1	none (no result: HttQ103 aggreg, NPSR antag, AT treatment, HTT ATP protect)
CSCc1nnc(NC(=O)c2ccc(S(=O)(=O)N(CC(C)C)CC(C)C)cc2)o1	HttQ103 aggreg 10µM (no result: IDH1 R132H inh)
CSc1ncc(Cl)c(C(=O)Nc2ccc(S(=O)(=O)N3CCC(C)CC3)cc2)n1	none (no result: HttQ103 aggreg, NPSR antag, AT treatment, HTT ATP protect)
COc1ccc(NS(=O)(=O)c2cc(NC(=O)C3CC3)ccc2N2CCCCC2)cc1	HttQ103 aggreg inconclusive, NPSR antag 12.6µM
Cc1nn(-c2ccccc2)c(C)c1C(=O)OCC(=O)c1c(N)n(CC(C)C)c(=O)n(C)c1=O	HttQ103 aggreg 5.01µM
Cc1ccc(SCC(=O)c2c(C)nc3ccccn23)cc1	HttQ103 aggreg 14µM
Cc1cc(C)nc(Sc2ncnc(N)c2[N+](=O)[O-])n1	HttQ103 aggreg 10µM
CCOC(=O)NC(=O)CSc1nc(C)cc(C(F)(F)F)c1C#N	HttQ103 aggreg 10µM
O=C(NCCc1c[nH]c2ccccc12)C(=O)NCC(c1cccnc1)N1CCN(c2ccccc2)CC1 (configuration not stated)	HttQ103 aggreg 3.5µM (no result: HTT ATP protect)
O=C(NCCc1ccccc1)C(=O)NCC(c1cccnc1)N1CCN(c2ccc(F)cc2)CC1 (configuration not stated)	none (no result: HttQ103 aggreg, NPSR antag, AT treatment, HTT ATP protect)
CN(C)c1cc[n+](Cc2c(Cl)cccc2Cl)cc1	HttQ103 aggreg 8.9µM
Cc1c(/C=N/NC(=O)C2(O)c3ccccc3-c3ccccc32)cnn1C	none (no result: HTT ATP protect)
Cc1cc(C)c2nc(N3C(=O)C(O)=C(C(=O)c4ccco4)C3c3cccc(O)c3)sc2c1 (configuration not stated)	IDH1 R132H inh 36.9µM (no result: HttQ103 aggreg, NPSR antag, HTT ATP protect)
CC1(C)CC(=O)C2=C(C1)NC1=C(C(=O)c3ccccc31)C2c1ccccc1 (configuration not stated)	none
CCCCc1c(C)nc2ccc(Br)cc2c1SCCC#N	HttQ103 aggreg inconclusive (no result: IDH1 R132H inh)
N#C/C(=C/c1ccc(N2CCCCCC2)o1)c1cccc(F)c1	HttQ103 aggreg inconclusive, NPSR antag 6.31µM, AT treatment inconclusive, HTT ATP protect inconclusive
COC(=O)CCC(=O)OC1(C)C(=O)C=C2C=C(C3CC3)N(c3ccc(OC)cc3)C=C2C1=O (configuration not stated)	none (no result: HttQ103 aggreg, IDH1 R132H inh, NPSR antag, AT treatment)
CCc1nnc(NC(=O)c2ccc(S(=O)(=O)N(CC(C)C)CC(C)C)cc2)o1	none
CC(=O)Nc1cc(C(=O)NCc2ccc(F)cc2)ccc1Sc1ccc(C)cc1	none (no result: HttQ103 aggreg, NPSR antag, AT treatment, HTT ATP protect)
O=C(NCCc1cn2ccccc2n1)c1cc(COc2ccc3ncccc3c2)on1	HttQ103 aggreg 11.2µM
Cc1cccc(N2CCN(C(=O)Cn3nc(Cc4cccnc4)c4ccccc4c3=O)CC2)c1C	none (no result: HttQ103 aggreg, NPSR antag, AT treatment, HTT ATP protect)
Cc1cc(/C=C2\SC(=Nc3ccc(F)cc3)NC2=O)c(C)n1-c1ccc(S(N)(=O)=O)cc1	HttQ103 aggreg inconclusive, NPSR antag 10µM
CCc1cc2c(=O)c(-c3cnn(-c4ccccc4)c3)c(C)oc2cc1OCC(=O)Nc1ccc(F)c(F)c1	HttQ103 aggreg inconclusive, NPSR antag 7.94µM (no result: HTT ATP protect)
CCN(C(=O)c1ccc(C(C)(C)C)cc1)c1nnc(Cn2nnc3ccccc32)s1	HttQ103 aggreg 6.3µM, NPSR antag inconclusive
Cc1ccc(S(=O)(=O)N2CCc3nc(-c4ccccc4)c4c(c3C2)CO[C@@H](C)C4)cc1	none (no result: HttQ103 aggreg, IDH1 R132H inh, NPSR antag, AT treatment)
CCN(CC)c1ccc(N=Cc2ccc([N+](=O)[O-])o2)cc1	HttQ103 aggreg 14.1µM
O=C(NN1C(=O)/C(=C/c2ccc(O)c([N+](=O)[O-])c2)SC1=S)c1ccccc1Cl	NPSR antag 6.31µM
O=C(CN1CCOCC1)n1c2c(c3ccccc31)CCCC2	none
CCCOc1ccc(C(=O)CCC(=O)OCC(=O)Nc2ccc(OCC)cc2)cc1	AT treatment 14.1µM (no result: IDH1 R132H inh)
COC(=O)C1=C(C(=O)OC)[C@@H]2Nc3ccccc3[C@@]23C[C@@H](C(=O)OC)N(S(=O)(=O)c2ccc4c(c2)OCCN4C)C3=N1	none (no result: HttQ103 aggreg, IDH1 R132H inh, NPSR antag, AT treatment)
COC(=O)c1cccc2c1-c1ccccc1/C2=N/O	HttQ103 aggreg 10µM, NPSR antag inconclusive
COc1ccc(OCc2n(CC(=O)OC3CC(C)CCC3C(C)C)c3ccccc3[n+]2C)cc1 (configuration not stated)	NPSR antag 10µM
Cc1ccc(CCNC(=O)c2ccc3c(c2)N(Cc2ccccc2F)C(=O)c2ccccc2S3=O)cc1 (configuration not stated)	none (no result: HttQ103 aggreg, NPSR antag, AT treatment, HTT ATP protect)
CCCc1c(C)nc2ccccc2c1SCCC#N	HttQ103 aggreg 3.16µM
COc1cccc(-c2nc(NC(C)(C)C)c3ccccc3n2)c1O	HttQ103 aggreg 35µM, NPSR antag inconclusive
Nc1ccc(C(=O)NCC(=O)O)cc1	HTT ATP protect 3.2µM! (no result: NPSR antag)
COc1ccc(NS(=O)(=O)c2cc(NC(=O)C3CC3)ccc2N2CCOCC2)cc1	none (no result: HTT ATP protect)
CCN(C(=O)c1cnc(N2CCOCC2)c2ccccc12)c1cc(C)ccc1C	none (no result: HttQ103 aggreg, NPSR antag, AT treatment, HTT ATP protect)

Compound activity (PubChem BioAssay)
